# Rows were chosen to be rich in hits. Some 0.74% of all compounds tested hit in one or more screens of this group.
# TSHR antagonist = Antagonists of the Thyroid Stimulating Hormone Receptor: HTS campaign; hit rate 0.2% among 330,000; TSHR-expressing cells, TSH-stimulated cAMP HTRF, 2 h; hits give low values; activity change, negative = inhibition, % at 11.5 µM;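 active = activity change below a set negative limit, meaning inhibition stronger than a set level, cut at about -70% in these data; inconclusive = activity change between two set negative limits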
# Target sequence (P16473 whole entry, looked up): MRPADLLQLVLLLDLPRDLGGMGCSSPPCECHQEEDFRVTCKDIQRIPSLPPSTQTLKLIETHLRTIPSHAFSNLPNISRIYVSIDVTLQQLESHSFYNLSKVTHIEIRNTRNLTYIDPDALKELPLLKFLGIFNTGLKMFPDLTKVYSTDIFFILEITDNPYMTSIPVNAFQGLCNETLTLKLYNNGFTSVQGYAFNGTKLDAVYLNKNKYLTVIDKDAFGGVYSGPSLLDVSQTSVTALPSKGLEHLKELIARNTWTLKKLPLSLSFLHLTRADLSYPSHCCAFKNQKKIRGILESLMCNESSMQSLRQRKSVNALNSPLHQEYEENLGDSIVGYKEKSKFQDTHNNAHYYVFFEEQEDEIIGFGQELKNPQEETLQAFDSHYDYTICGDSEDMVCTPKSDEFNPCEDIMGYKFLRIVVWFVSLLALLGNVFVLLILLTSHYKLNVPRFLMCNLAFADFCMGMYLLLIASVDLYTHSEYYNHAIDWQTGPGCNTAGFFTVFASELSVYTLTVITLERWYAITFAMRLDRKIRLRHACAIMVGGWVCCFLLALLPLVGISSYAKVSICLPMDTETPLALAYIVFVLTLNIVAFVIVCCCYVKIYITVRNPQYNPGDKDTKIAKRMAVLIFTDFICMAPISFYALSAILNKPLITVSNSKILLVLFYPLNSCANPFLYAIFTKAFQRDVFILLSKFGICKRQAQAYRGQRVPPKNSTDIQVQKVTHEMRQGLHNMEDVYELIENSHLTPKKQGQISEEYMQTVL
#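 Cell-based HTRF cAMP assay; TSHR cells + compound, TSH EC80 (4nM final), 2 h, 37 deg C. Lysis with anti-cAMP cryptate and cAMP-d2, 30 min RT, read 665/620 nm.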
# CCT chaperon mod = High-Throughput Screening for Modulators of Cytosolic Chaperonin Activity | purified chaperonin ATPase assay, HTRF ADP detection, 30 min | activity change, % (no concentration beside the values), hits read low | hit rate 0.3% among 360,000 | AID 651819, 2012; in the data active = activity change below about -30%
#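 ATPase activity: ADP formed was measured by HTRF Transcreener (665/615 nm ratio) after 30 min at 37 deg C with 10 uM ATP. Compounds screened at one 76 uM concentration against 40 or 20 nM TRiC in Tris pH 7.4/KCl/MgCl2/DTT buffer.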
# pAkt inh = HTS Assay for Inhibitors of Akt Phophorylation: Primary Screen. activity change, % for hits at 50 µM. AID 651550, 2012. hit rate 0.32% among 360,000. Neuro2A IGF-stimulated pAkt S473 HTRF, 20 min; hits give low values; in the data active = activity change below about -80%; inconclusive = mostly about -51% to -80%
#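 Neuro2A cells (4,500/well, DMEM with 0.5% FBS) were treated with compound at a single 50 µM final concentration, stimulated with 6 nM IGF for 20 min at 37 °C, and lysed. Phospho-Akt Ser473 was read by HTRF as 665/615 ratio ×10^4.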
# TCR activator = Activators of T cell receptors: qHTS campaign. primary human leukocytes, anti-CD3, IL-2 HTRF, 48 h. Potency, µM (doses to about 9.22 µM), hits mostly activators. 330,000 tested, under 10 active. AID 504894, 2011; active = well fitted activation curve with a large enough effect; inconclusive = small, poorly fitted or top-dose-only effect, or another doubt; inactive = no such curve, though single readings can be large or run the other way
#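 Primary human leukocytes were stimulated with a-CD3 beads plus compounds for 48 hr without co-stimulation; secreted IL-2 was quantified by HTRF using a-IL-2-K (europium cryptate) and a-IL-2-d2, excited at 320nm with acceptor emission read at 665nm.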
# Hits are given with their value; . = inactive; ? = inconclusive; / = no result given.
SMILES,TSHR antagonist,CCT chaperon mod,pAkt inh,TCR activator
Cc1cc(OCC(=O)OCC(=O)NCc2ccco2)ccc1Cl,.,.,.,.
CN(C)C(=O)/N=N/C(=O)N(C)C,.,/,/,/
COCc1cc(CNC(=O)C2CCC(=O)N(Cc3cccc(OC)c3)C2)[nH]n1 (stereo not given),.,-47.9,.,.
O=C(Nc1ccc2c(c1)CCC2)c1ccc(Br)o1,.,.,-114%,.
Cc1cc(C)cc(NC(=S)NCC2CCCO2)c1 (stereo not given),.,.,-115%,.
Nc1c(-c2ccc(Cl)cc2)cnn1-c1cccc(C(F)(F)F)c1,.,.,-113.2%,.
O=C(NCCCN1CCOCC1)C(=O)NCC1OCCN1S(=O)(=O)c1ccc(Br)cc1 (stereo not given),.,.,.,.
N#CC1(NC(=O)COc2cccnc2[N+](=O)[O-])CCCCC1,.,-37.7,.,.
Cc1n[nH]c(=S)n1-c1cccc(Cl)c1,.,-55.0,.,.
S=c1[nH]nc(-c2cccnc2)n1C1CCCCC1,.,.,.,.
Nc1nc(C2CCOCC2)cs1,.,.,.,.
Cc1ccc(F)cc1NCC(=O)Nc1ccc(Cl)cc1F,.,-47,.,.
O=C(NCCCN1CCOCC1)C(=O)NCC1OCCN1S(=O)(=O)c1ccc(Cl)cc1 (stereo not given),/,-34,.,/
CCOC(=O)N1CCN(C(=O)C[C@@H]2C[C@@]3(C(=O)OC)CCCCC=C3N(CCc3ccc(OC)c(OC)c3)C2=O)CC1,/,/,.,/
S=c1[nH]nc(-c2ccccc2)n1CC1CCCO1 (stereo not given),/,.,-99%,.
COc1cccc2cc(C(=O)C3=C(O)C(=O)N(Cc4ccco4)C3c3cccnc3)oc12 (stereo not given),.,.,.,.
Oc1ccccc1N1CCN(c2ccc3ccccc3n2)CC1,-77.5,.,.,.
COc1ccc(C(=O)c2sc3nc(C)cc(-c4cccs4)c3c2N)cc1,.,.,.,.
CC1CN(C(=O)COc2ncnc3ccccc23)CC(C)O1 (stereo not given),.,.,-105%,.
O=C(CCNS(=O)(=O)c1cccc2nsnc12)NCCC1=CCCCC1,.,.,-110.5%,.
Cc1ccc(NC(=O)CSCc2c(C)noc2C)cc1C,.,-44,.,.
COc1cccc(CN2CC(C(=O)N(C)Cc3nc(C)cs3)CCC2=O)c1 (stereo not given),.,-30.9,.,.
CCNc1nc(N)nc(Oc2ccc(C(=O)OC)cc2)n1,.,.,-95.0%,.
CC[C@@H](C(=O)[C@@H](C)[C@@H](O)[C@H](C)CCc1ccc(C)c(O)c1C(=O)O)[C@H]1O[C@](CC)([C@H]2CC[C@](O)(CC)[C@H](C)O2)C[C@@H]1C,-84.2,.,.,.
CCCCCCn1c(SCC(=O)NC2CCS(=O)(=O)C2)nc2ccccc2c1=O (stereo not given),/,.,.,/
SMILES,TSHR antagonist,CCT chaperon mod,pAkt inh,TCR activator
CS(=O)(=O)c1ncc(Cl)c(C(=O)Nc2ccc(N3CCOCC3)cc2)n1,.,.,.,.
CN(Cc1ccccc1)c1nc2c(c(=O)[nH]c(=O)n2C)n1Cc1ccccc1,.,.,.,.
COc1ccc(C2=Cc3ccccc3C(CC(=O)C3CC3)N2c2ccc(-c3cc(OC)c(OC)c(OC)c3)cc2)cc1 (stereo not given),/,.,.,/
COc1ccc(OC)c(N(CC(=O)NCCSCc2ccc(C)cc2)S(C)(=O)=O)c1,.,.,.,/
CC(=O)c1ccc(NC(=O)CC23CC4CC(C2)CC(n2nnc(C)n2)(C4)C3)cc1,.,.,.,.
O=C(Nc1ccc(N2CCN(C(=O)c3ccccc3)CC2)cc1)c1ccc(Br)o1,.,.,.,.
COc1ccc(C)cc1NC(=O)CN(C)S(=O)(=O)c1ccc2c(c1)CC(C)N2C(C)=O (stereo not given),.,.,/,.
O=C1NC(=O)C2(CCCC2c2ccccc2)N1 (stereo not given),/,.,.,.
Cc1cc2nc3c(nc2cc1C)C1(C(=O)N(C)C)CCC3(C)C1(C)C (stereo not given),.,.,-110%,.
CN(C(=O)c1ccc(Br)o1)C1CCS(=O)(=O)C1 (stereo not given),.,.,.,.
O=C1NC(=O)/C(=C/c2ccc3c(c2)OC(F)(F)O3)S1,.,/,/,/
O=C(O)C(Cc1cn[nH]n1)=NO,.,-51.3,.,.
N#Cc1cccc(C(=O)OCC(=O)NC(=O)NC2CCCCC2)c1,.,-42,.,.
Cc1ccc([C@H]2C(C#N)=C(N)Oc3cc(C)oc(=O)c32)o1,.,.,.,.
CCN(c1ccccc1)S(=O)(=O)c1ccc(NC(=O)c2nc(S(C)(=O)=O)ncc2Cl)cc1,-89,.,.,.
COc1ccc(N2CCN(CC(=O)Nc3nc4c(s3)CC(C)CC4)CC2)cc1 (stereo not given),.,.,-120%,.
CCOC(=O)CCCNC(=O)CSc1nnc(-c2ccccc2)c(-c2ccccc2)n1,.,.,.,.
Cc1ccccc1-c1cc2nc(OCC3CCCO3)n(C)c(=O)c2s1 (stereo not given),/,.,.,/
OCC1NCC(O)C(O)C1O (stereo not given),.,/,/,/
CC(=O)N1c2ccccc2C(C)(c2ccccc2)CC1(C)C (stereo not given),-77.9,.,.,.
COc1ccc(N2CCN(C(=O)CSc3nnc4c(C)cc5ccc(C)c(C)c5n34)CC2)cc1,.,.,-119%,.
CCc1oc2ccccc2c1C(=O)c1cc(Br)c(O)c(Br)c1,-70.1,.,.,.
COC(=O)C1=CO[C@@H](O)[C@@H]2C(CO)=CC[C@H]12,.,/,/,/
Cc1cc(C)n(C(=O)CNc2cccc(Cl)c2C)n1,.,.,.,.
Cc1ccc(C(=O)CSc2nnc(-c3ccco3)n2Cc2ccccc2)cc1,.,.,-109%,.
SMILES,TSHR antagonist,CCT chaperon mod,pAkt inh,TCR activator
O=C(Nc1ccc(N2CCN(C(=O)c3ccccc3)CC2)c(Cl)c1)c1ccc(Br)o1,.,.,-86%,/
COc1ccccc1C(=O)NCc1ccncc1,.,.,.,/
COc1ccc(C(=O)c2c[nH]c(C(=O)NCc3cccnc3)c2)cc1,.,.,.,.
Clc1ccc(COc2ccccn2)cc1Cl,.,.,-123%,.
Cc1nn(-c2ccc(N3CCOCC3)nn2)c(C)c1CCC(=O)NCc1ccccc1F,-105.0,.,.,.
CC(C)(C)C1CCC(N2CCN(c3ccccc3)CC2)CC1 (stereo not given),.,.,.,/
Cc1ccc(NC(=O)c2c(Cl)nc3ccccn23)cc1,.,.,.,.
Cn1nc(C(F)(F)F)c(-c2ccc(Br)cc2)c1NC(=O)Nc1ccc(F)cc1F,.,.,.,.
Cc1cc2c(s1)c1c(n2C)C(=O)N(Cc2ccccc2F)C1,.,/,/,/
Cc1ccc(S(=O)(=O)NC(=O)NN2CC3CCCC3C2)cc1 (stereo not given),.,-43.8,.,.

# Screens as filed in PubChem.
